# Data from the supplement of paper PMC10849652.
# Targets with a hit are over-represented here; the source holds about 8,800 in all. About 0.5% of all pairs of compound and target were hits. Unmarked numbers belong to inactive results.
# What was measured:
# Test in all cases: log2 fold change, soluble protein after heating vs DMSO (PISA); higher = thermal stabilisation; K562 lysate, 10 uM; active = over 0.2 and 3.5 SD of the protein, either way, in both replicates (recomputed)
# erlotinib = compound: C#Cc1cccc(Nc2ncnc3cc(OCCOC)c(OCCOC)cc23)c1 [erlotinib]
# Method in brief: (§1)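 Soluble protein was defined as the supernatant remaining after 21,000xg for 90 min, following pooling of heated aliquots and adjustment to 0.5% NP-40 at 4°C. Before that, crude K562 extract at 1 mg/mL protein in PBS pH 7.4 with 1 mM MgCl2 was treated with 10 μM compound for 30 min and heated for 3 min across 48°C-58°C. Quantification used TMTpro 16plex LC-MS/MS with channel sums equalised, and values are log-two fold changes in thermal stability relative to solvent controls from duplicates.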
# [1] = compound: C/C(=N\NC(=O)C1=CC(=CC=C1)S(=O)(=O)N2CCOCC2)/C3=C(C=CC(=C3)Cl)O
# Method in brief: as §1
# [2] = compound: C1=CC(=CC=C1C2=NC3=C(N2)C=C(C=C3)C(=O)N)OC4=CC=C(C=C4)Cl
# Method in brief: as §1
# [3] = compound: C1=CC2=C(C=CC(=C2)/C=C\3/C(=O)NC(=NCC4=CC=CS4)S3)N=C1
# Method in brief: as §1
# [4] = compound: C1=CC2=NC=CN=C2C=C1/C=C/3\C(=O)NC(=O)S3
# Method in brief: as §1
# [5] = compound: C1=CC=C(C=C1)C2=NC(=C(N2)C3=CC=NC=C3)C4=CC(=C(C=C4)Cl)O
# Method in brief: as §1
# [6] = compound: C1=CC=C2C(=C1)C3=NNC4=CC=CC(=C43)C2=O
# Method in brief: as §1
# [7] = compound: C1CCN(C1)C(=O)NC2=CC=CC(=C2)NC3=NC=C(C(=N3)NCCC4=CN=CN4)Br
# Method in brief: as §1
# [8] = compound: C1CN(CCC1(CC2=CC=C(C=C2)Cl)N)C3=NC=NC4=C3C=CN4
# Method in brief: as §1
# IRAK-1-4 Inhibitor I = compound: C1COCCN1CCN2C3=CC=CC=C3N=C2NC(=O)C4=CC(=CC=C4)[N+](=O)[O-] [IRAK-1-4 Inhibitor I]
# Method in brief: as §1
# ibrutinib = compound: C=CC(=O)N1CCC[C@@H](n2nc(-c3ccc(Oc4ccccc4)cc3)c3c(N)ncnc32)C1 [ibrutinib]
# Method in brief: as §1
# [9] = compound: CC(=O)c1cnc2ccc(-c3cc(Cl)c(O)c(Cl)c3)nc2c1N[C@H]1CC[C@H](CN(C)C)CC1
# Method in brief: as §1
# ralimetinib = compound: CC(C)(C)Cn1c(N)nc2ccc(-c3[nH]c(C(C)(C)C)nc3-c3ccc(F)cc3)nc21 [ralimetinib]
# Method in brief: as §1
# [10] = compound: CC(C)(O)CC(=O)NCCn1ccc2ncnc(Nc3ccc(Oc4cccc(C(F)(F)F)c4)c(Cl)c3)c21
# Method in brief: as §1
# [11] = compound: CC(C)C1=C2N=C(C=C(N2N=C1)NCC3=CC=CC=C3)NCCCCCCN
# Method in brief: as §1
# [12] = compound: CC1=C(C(CC(=O)N1)C2=CC=C(C=C2)C(F)(F)F)C(=O)NC3=C(C=C4C(=C3)C=NN4)F
# Method in brief: as §1
# [13] = compound: CC1=C(C2=C(C=C1)C(=O)C3=CC=CC=C3N2CCCN)C
# Method in brief: as §1
# [14] = compound: CC1=C(C=C(C=C1)NC(=O)C2=CC(=CC=C2)C(C)(C)C#N)NC3=CC4=C(C=C3)N=CN(C4=O)C
# Method in brief: as §1
# [15] = compound: CC1=C(C=C(C=C1)NC(=O)C2=CC(=CC=C2)N(C)C)NC(=O)C3=CC=C(C=C3)O
# Method in brief: as §1
# [16] = compound: CC1=CC=C(C=C1)SC2=C3C=C(SC3=CN=C2)C(=O)N
# Method in brief: as §1
# Sequence of UniProt Q6WRX3 (Q6WRX3 whole entry, looked up): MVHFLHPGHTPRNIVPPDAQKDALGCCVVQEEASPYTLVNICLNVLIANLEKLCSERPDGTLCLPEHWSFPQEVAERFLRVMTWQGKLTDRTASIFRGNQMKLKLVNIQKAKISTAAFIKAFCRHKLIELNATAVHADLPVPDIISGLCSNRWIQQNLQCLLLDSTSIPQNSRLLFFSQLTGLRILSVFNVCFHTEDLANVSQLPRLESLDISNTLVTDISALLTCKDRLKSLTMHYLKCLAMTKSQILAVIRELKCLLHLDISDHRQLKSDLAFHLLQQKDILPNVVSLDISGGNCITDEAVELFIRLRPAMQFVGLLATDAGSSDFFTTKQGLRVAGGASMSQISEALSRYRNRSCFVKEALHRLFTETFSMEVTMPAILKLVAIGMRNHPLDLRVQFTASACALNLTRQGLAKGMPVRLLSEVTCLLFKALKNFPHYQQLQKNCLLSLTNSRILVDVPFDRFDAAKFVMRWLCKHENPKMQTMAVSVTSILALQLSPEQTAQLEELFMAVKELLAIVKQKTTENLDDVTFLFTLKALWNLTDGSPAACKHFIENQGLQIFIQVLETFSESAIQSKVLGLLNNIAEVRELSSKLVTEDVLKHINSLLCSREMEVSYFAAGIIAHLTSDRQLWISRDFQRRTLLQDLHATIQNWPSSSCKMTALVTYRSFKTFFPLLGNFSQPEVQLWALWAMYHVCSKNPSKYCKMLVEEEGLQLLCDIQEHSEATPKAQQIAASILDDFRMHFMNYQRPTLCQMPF
# Sequence of UniProt Q86WB0 (Q86WB0 whole entry, looked up): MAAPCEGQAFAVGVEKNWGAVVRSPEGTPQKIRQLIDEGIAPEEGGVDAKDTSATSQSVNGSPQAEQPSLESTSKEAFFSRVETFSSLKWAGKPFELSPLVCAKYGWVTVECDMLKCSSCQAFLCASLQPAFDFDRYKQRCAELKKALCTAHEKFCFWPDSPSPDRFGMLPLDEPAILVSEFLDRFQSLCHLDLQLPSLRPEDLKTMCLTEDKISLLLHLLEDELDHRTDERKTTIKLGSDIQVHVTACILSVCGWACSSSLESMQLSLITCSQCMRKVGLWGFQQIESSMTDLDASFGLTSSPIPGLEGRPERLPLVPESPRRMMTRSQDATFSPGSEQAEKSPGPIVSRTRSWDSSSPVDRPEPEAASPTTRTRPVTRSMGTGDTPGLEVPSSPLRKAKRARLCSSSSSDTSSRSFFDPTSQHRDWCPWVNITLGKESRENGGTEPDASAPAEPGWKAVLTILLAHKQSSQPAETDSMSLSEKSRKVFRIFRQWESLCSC
# Sequence of UniProt P07947 (P07947 whole entry, looked up): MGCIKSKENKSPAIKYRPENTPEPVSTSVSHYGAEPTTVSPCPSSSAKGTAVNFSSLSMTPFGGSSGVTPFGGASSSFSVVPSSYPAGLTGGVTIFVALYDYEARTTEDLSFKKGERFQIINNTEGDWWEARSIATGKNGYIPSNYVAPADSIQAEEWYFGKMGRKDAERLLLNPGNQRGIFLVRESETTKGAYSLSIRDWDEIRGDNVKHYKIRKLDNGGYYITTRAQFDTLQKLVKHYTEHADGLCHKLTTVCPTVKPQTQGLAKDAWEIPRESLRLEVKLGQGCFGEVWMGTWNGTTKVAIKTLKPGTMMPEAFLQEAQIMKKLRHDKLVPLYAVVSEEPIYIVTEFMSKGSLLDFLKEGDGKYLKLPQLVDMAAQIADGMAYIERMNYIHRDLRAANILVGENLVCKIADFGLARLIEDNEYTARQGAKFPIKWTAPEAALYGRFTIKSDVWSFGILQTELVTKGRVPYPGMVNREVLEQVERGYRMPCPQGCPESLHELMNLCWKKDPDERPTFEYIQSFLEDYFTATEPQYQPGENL
# Sequence of UniProt Q86U90 (Q86U90 whole entry, looked up): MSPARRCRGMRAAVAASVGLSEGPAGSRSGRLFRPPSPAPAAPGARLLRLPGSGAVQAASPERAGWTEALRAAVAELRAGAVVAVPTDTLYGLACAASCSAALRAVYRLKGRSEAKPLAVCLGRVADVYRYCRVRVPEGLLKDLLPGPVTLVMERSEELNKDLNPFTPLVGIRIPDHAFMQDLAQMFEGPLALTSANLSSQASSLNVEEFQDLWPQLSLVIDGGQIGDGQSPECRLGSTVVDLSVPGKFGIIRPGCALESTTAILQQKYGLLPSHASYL
# Sequence of UniProt Q9P253 (Q9P253 whole entry, looked up): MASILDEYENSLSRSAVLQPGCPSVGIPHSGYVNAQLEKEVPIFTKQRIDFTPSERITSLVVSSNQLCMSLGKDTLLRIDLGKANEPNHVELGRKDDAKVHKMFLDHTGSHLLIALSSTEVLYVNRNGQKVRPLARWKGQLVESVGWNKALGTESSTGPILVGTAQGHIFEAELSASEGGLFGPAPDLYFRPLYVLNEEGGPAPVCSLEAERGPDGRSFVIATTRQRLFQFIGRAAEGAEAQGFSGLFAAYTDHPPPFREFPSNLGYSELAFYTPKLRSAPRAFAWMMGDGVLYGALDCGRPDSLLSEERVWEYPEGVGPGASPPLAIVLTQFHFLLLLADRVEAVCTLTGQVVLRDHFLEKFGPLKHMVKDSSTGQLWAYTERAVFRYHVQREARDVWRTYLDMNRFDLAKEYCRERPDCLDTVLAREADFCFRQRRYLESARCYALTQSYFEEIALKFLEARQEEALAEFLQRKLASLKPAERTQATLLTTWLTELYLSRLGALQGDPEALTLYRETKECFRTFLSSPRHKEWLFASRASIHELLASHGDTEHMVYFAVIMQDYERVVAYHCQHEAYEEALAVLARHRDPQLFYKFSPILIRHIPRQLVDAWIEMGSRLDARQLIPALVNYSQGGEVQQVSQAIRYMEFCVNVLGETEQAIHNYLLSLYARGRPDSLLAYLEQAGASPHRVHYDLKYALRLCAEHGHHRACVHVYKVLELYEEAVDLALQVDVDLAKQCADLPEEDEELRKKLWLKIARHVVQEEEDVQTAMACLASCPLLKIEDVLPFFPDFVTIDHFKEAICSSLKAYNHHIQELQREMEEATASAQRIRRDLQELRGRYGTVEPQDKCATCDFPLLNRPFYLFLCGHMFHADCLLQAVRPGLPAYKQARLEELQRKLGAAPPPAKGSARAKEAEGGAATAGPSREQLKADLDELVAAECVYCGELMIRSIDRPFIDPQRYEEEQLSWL
# Sequence of UniProt Q8IX07 (Q8IX07 whole entry, looked up): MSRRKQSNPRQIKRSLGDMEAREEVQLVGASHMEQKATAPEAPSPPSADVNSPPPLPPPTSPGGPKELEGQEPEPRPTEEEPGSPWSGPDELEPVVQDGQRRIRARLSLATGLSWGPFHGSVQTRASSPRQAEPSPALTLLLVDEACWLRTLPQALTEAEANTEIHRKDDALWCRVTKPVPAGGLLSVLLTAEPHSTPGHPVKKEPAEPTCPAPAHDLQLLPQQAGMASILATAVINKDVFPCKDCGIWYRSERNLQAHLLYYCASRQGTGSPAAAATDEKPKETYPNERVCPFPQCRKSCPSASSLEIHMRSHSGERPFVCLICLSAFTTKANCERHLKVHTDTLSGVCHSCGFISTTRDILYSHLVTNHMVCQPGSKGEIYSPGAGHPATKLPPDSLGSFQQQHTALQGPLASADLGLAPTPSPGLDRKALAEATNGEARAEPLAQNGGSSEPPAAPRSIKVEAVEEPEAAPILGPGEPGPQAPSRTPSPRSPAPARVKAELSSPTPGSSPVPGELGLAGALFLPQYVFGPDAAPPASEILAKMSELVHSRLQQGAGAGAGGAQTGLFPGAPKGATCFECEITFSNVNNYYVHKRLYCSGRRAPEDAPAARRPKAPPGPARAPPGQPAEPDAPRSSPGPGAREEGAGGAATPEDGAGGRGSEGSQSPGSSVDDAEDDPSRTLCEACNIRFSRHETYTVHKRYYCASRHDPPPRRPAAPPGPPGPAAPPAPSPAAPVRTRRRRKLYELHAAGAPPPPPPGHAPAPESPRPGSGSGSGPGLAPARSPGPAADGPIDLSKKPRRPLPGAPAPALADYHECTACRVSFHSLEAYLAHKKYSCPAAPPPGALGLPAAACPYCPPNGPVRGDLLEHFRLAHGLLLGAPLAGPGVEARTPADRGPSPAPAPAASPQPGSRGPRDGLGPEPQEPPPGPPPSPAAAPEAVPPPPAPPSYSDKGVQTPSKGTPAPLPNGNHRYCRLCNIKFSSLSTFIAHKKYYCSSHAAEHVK
# Sequence of UniProt A4D1P6 (A4D1P6 whole entry, looked up): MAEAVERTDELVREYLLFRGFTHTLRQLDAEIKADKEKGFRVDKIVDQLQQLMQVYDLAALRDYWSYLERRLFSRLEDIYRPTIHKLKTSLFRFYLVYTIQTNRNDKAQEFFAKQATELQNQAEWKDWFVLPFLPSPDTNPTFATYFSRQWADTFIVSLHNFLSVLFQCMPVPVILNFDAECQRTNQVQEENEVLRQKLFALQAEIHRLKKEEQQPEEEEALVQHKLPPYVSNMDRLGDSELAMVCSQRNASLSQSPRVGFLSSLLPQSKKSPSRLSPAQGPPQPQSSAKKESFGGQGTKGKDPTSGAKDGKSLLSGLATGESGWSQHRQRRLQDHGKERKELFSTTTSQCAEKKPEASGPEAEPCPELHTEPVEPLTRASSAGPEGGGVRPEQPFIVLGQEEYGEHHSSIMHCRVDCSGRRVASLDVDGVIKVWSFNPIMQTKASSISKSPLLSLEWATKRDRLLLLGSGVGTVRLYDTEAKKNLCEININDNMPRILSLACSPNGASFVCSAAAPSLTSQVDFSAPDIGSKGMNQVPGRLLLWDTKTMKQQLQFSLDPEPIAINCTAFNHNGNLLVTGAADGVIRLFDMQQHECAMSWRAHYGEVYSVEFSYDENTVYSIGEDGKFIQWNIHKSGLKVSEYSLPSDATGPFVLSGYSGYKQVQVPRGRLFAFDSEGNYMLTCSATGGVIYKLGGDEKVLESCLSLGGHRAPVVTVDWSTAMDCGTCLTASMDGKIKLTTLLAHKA
Target,log2 fold change (erlotinib),log2 fold change [1],log2 fold change [2],log2 fold change [3],log2 fold change [4],log2 fold change [5],log2 fold change [6],log2 fold change [7],log2 fold change [8],log2 fold change (IRAK-1-4 Inhibitor I),log2 fold change (ibrutinib),log2 fold change [9],log2 fold change (ralimetinib),log2 fold change [10],log2 fold change [11],log2 fold change [12],log2 fold change [13],log2 fold change [14],log2 fold change [15],log2 fold change [16]
WEE1 (UniProt P30291),0.079,-0.014,-0.091,-0.051,0.019,0.01,-0.006,-0.07,0.021,0.056,-0.028,0.139,-0.017,-0.062,-0.031,-0.032,-0.012,0.023,-0.105,-0.038
ZC3HC1 (UniProt Q86WB0),0.011,-0.123,-0.006,0.005,-0.009,0.007,0.009,0.011,0.018,-0.003,-0.021,0.013,0.033,-0.004,-0.003,0.012,0.004,-0.002,0.006,0.013
UPF3B (UniProt Q9BZI7),-0.026,-0.109,0.042,0.02,-0.005,0.017,-0.014,-0.018,-0.008,0.008,-0.011,0.024,0.007,-0.006,-0.021,0.018,-0.04,0.008,-0.001,-0.003
WDR45 isoform 2 (UniProt Q9Y484),-0.047,-0.032,-0.024,-0.001,0.06,-0.008,-0.016,0.041,-0.005,-0.012,0.018,0.014,0.13,0.111,-0.008,0.014,0.028,-0.04,-0.014,-0.036
WDR91 (UniProt A4D1P6),0.02,0.04,-0.019,0.038,-0.034,0.002,0.019,-0.011,-0.007,-0.013,0.05,0.011,0.026,-0.002,-0.026,-0.013,-0.009,-0.046,0.043,0.002
ZC3H13 (UniProt Q5T200),0.081,0.003,0.034,-0.027,-0.071,0.075,-0.045,-0.016,-0.043,0.007,0.046,0.009,-0.003,-0.072,0.058,-0.101,0.046,0.08,-0.01,-0.022
WDR7 (UniProt Q9Y4E6),0.05,-0.076,-0.016,-0.059,-0.001,-0.005,-0.038,0.018,0.042,0.01,0.067,0.04,0.063,-0.075,-0.03,-0.005,-0.013,0.037,-0.06,-0.013
XAB2 (UniProt Q9HCS7),0.049,-0.088,-0.012,0.076,0.093,0.012,-0.041,0.071,-0.014,0.004,-0.089,-0.048,-0.002,-0.051,-0.011,0.014,-0.032,0.013,0.03,-0.024
VPS18 (UniProt Q9P253),0.018,0.056,-0.032,-0.021,-0.016,0.051,-0.076,-0.017,0.053,-0.034,-0.007,-0.026,0.038,-0.065,-0.022,0.004,-0.046,-0.004,-0.041,0.009
WAC (UniProt Q9BTA9),0.027,0.004,0.027,0.092,-0.064,0.008,-0.076,0.051,0.015,-0.006,-0.062,-0.008,-0.012,-0.054,-0.009,0.046,0.034,-0.016,0.022,0.004
YES1 (UniProt P07947),-0.045,0.064,0.005,-0.045,-0.023,-0.031,-0.105,0.027,0.016,0.003,0.988 (active),-0.012,-0.259,0.511 (active),0.061,0.2,0.044,0.192,-0.005,-0.131
USP48 (UniProt Q86UV5),0.022,0.001,-0.015,-0.051,0.006,0.001,0.049,-0.033,0.013,-0.026,-0.028,-0.224,-0.038,0.031,-0.009,0.018,0,-0.039,0.041,-0.227
YRDC (UniProt Q86U90),0.009,0.03,-0.001,-0.018,-0.021,0.036,0.081,-0.065,0.006,-0.02,0.01,-0.002,0.025,-0.012,0.027,-0.006,-0.015,0.021,0.007,0.008
ZFPM1 (UniProt Q8IX07),0.015,0.039,0.047,-0.041,0.005,-0.01,0.021,0.031,-0.01,0.077,0.004,-0.034,0.013,-0.067,0.02,0.01,0.003,0.033,0,-0.026
ZSWIM8 isoform 4 (UniProt A7E2V4),0.025,0.508 (active),-0.053,0.02,-0.044,-0.021,-0.163,-0.239,0.109,-0.122,-0.08,,0.101,-0.048,0.002,-0.017,0.28,-0.131,0.105,
ZYG11A (UniProt Q6WRX3),-0.125,,-0.059,,-0.061,-0.04,,,,-0.004,0.228,0.063,0.082,-0.087,-0.159,0.046,,,0.052,-0.315
